{"source": "PubChem BioAssay (Tox21)", "note": "Inconclusive results are not listed. Where a call stands in place of a potency, no number is given. The source made the active and inactive calls. Calls come from the whole dose curve; as a rule, active = well fitted curve in the direction sought with a large enough effect in the repeat runs; inconclusive = weak or mixed curves; inactive = no such curve, though single readings can be large; an effect the other way counts as inactive or inconclusive."}
{"assay": "Caspase-3/7 induction in HepG2 cells by small molecules, qHTS assay (AID 1346978); note: nearly all actives have a fitted effect of over 15% in size", "conditions": "HepG2 caspase-3/7 activation, Caspase-Glo luminescence, 17 h; series mostly up to 92.4 µM", "how_it_was_run": "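Wild-type HepG2 cells (2,000/well) were settled 5 h at 37 C, 5% CO2, then exposed to compounds in DMSO for 17 h. Caspase-3/7 activity was read by luminescence 30 min after adding Caspase-Glo 3/7 reagent at room temperature.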"}
{"smiles": "NC(=O)c1ncn([C@@H]2O[C@H](CO)[C@@H](O)[C@H]2O)c1N", "outcome": "inactive"}
{"smiles": "CCCCCCCCCCC1CO1", "note": "(stereo unspecified)", "outcome": "inactive"}
{"smiles": "NS(=O)(=O)c1cc2c(cc1Cl)NC(CSCc1ccccc1)=NS2(=O)=O", "outcome": "inactive"}
{"smiles": "CCc1cc(S(=O)(=O)O)c2cc(C(C)C)cccc1-2", "outcome": "inactive"}
{"smiles": "OCC(O)[C@@H](O)[C@H](O)[C@H](O)CO[C@H]1O[C@H](CO)[C@@H](O)[C@H](O)[C@H]1O", "note": "(stereo partly specified)", "outcome": "inactive"}
{"smiles": "C=CCOCC(O)CS(=O)(=O)O", "note": "(stereo unspecified)", "outcome": "inactive"}
{"smiles": "CCCCCCCCCCCCCCC", "outcome": "inactive"}
{"smiles": "C=CCOc1nc(OCC=C)nc(OCC=C)n1", "outcome": "inactive"}
{"assay": "Caspase-3/7 induction in CHO-K1 cells by small molecules, qHTS cell viability counter screen (AID 1346979); note: nearly all actives have a fitted effect of over 35% in size", "conditions": "CellTiter-Fluor fluorescence, 17 h; series mostly up to 92.4 µM", "how_it_was_run": "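Cytotoxicity counter screen run in parallel with the caspase-3/7 assay: CHO-K1 cells, 16hr compound treatment at 37C, then CellTiter-Fluor for 1hr before fluorescence reading.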"}
{"smiles": "NCCNC(=O)c1ccc(Cl)cn1", "Potency": "inactive"}
{"smiles": "CC1CCN(CCCC(=O)c2ccc(F)cc2)CC1", "Potency": "inactive"}
{"smiles": "OCCN1C[C@H](O)[C@@H](O)[C@H](O)[C@H]1CO", "Potency": "inactive"}
{"smiles": "CCCCCCC(CCCCCCCCCCC(=O)OCC(COC(C)=O)OC(C)=O)OC(C)=O", "note": "(stereo unspecified)", "Potency": "inactive"}
{"smiles": "NC(=O)CCCCC1CCSS1", "note": "(stereo unspecified)", "Potency": "inactive"}
{"smiles": "COc1cc(O)cc(O)c1", "Potency": "inactive"}
{"smiles": "C#CC(O)C(CC)CCCC", "note": "(stereo unspecified)", "Potency": "inactive"}
{"smiles": "O=C1OC(=O)c2cc([N+](=O)[O-])ccc21", "Potency": "inactive"}
{"smiles": "COCCOC(=O)CC#N", "Potency": "inactive"}
{"smiles": "CNc1ncnc2nc[nH]c12", "Potency": "inactive"}
{"smiles": "N#CCN(CC#N)CCN(CC#N)CC#N", "Potency": "inactive"}
{"smiles": "Nc1nc2c(ncn2CCC(CO)CO)c(=O)[nH]1", "Potency": "inactive"}
{"smiles": "CCCCCCCCCCCCI", "Potency": "inactive"}
{"smiles": "CCC(C)OC(=O)N1CCCCC1CCO", "note": "(stereo unspecified)", "Potency": "inactive"}
{"smiles": "CC(C)(C)C(=O)/C=C/c1ccc(Cl)cc1", "Potency": "inactive"}
{"smiles": "CC(C)(C)N(CCO)CCO", "Potency": "inactive"}
{"smiles": "C=CC(=O)OCCCCCC", "Potency": "inactive"}
{"smiles": "NS(=O)(=O)c1cc2c(cc1C(F)(F)F)NC(Cc1ccccc1)NS2(=O)=O", "note": "(stereo unspecified)", "Potency": "inactive"}
